# Measured values published in PubChem BioAssay AID1508601 (ICCB-Longwood Screening Facility, Harvard Medical School, 2020).
# Screen size: about 5,700 compounds; about 85 (1%) were called active. Cut-off read from the data, not from the text of the source: active = p53-positive nuclei above about 36% (passing the limit was not always enough); inactive = the rest. The entries come from a sample that favours actives as a whole.
# How the values were obtained:
# [1] = nuclear p53 accumulation, HPV+ cells – imaging, p53-positive nuclei imaging, 24 h, 48 h (AID 1508601); settings: 24/48 h
# [2] = molecular target: Cellular tumor antigen p53 (Homo sapiens) (UniProt P04637); assay: as above; settings: 24/48 h, stronger effect = higher value
# [3] = measured here: cell number at 24 h, Library stock concentration: 10 mM
# [4] = measured here: cell number at 48 h, Library stock concentration: 10 mM
# [5] = Library stock concentration: 10 mM
# [6] = measured here: p53 positive nuclei at 24 h, Library stock concentration: 10 mM
# [7] = measured here: cell number at 24 h, Library stock concentration: 80 uM
# [8] = measured here: cell number at 24 h, Library stock concentration: 400 uM
# [9] = measured here: cell number at 24 h, Library stock concentration: 2 mM
# [10] = measured here: cell number at 48 h, Library stock concentration: 80 uM
# [11] = measured here: cell number at 48 h, Library stock concentration: 400 uM
# [12] = measured here: cell number at 48 h, Library stock concentration: 2 mM
# [13] = Library stock concentration: 80 uM
# [14] = Library stock concentration: 400 uM
# [15] = Library stock concentration: 2 mM
# [16] = measured here: p53 positive nuclei at 24 h, Library stock concentration: 80 uM
# [17] = measured here: p53 positive nuclei at 24 h, Library stock concentration: 400 uM
# [18] = measured here: p53 positive nuclei at 24 h, Library stock concentration: 2 mM
# Cellular tumor antigen p53 (Homo sapiens), sequence (P04637 whole entry, looked up): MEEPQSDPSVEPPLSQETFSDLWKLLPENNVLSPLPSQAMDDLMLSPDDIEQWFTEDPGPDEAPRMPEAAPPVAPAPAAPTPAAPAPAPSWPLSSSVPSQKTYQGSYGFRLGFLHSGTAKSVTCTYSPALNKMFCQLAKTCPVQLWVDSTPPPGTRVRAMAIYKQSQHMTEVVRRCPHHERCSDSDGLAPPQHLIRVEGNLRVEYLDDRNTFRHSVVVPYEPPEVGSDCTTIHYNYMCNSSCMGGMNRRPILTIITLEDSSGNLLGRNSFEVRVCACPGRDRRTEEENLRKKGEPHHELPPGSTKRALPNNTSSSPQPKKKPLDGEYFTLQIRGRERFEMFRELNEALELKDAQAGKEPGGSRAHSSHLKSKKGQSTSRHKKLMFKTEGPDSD
compound,measurement,setting,value
COc1ccc2c3c([nH]c2c1)C(CC(C)C)N1C(=O)C(CCC(=O)OC(C)(C)C)NC(=O)C1C3 (configuration not stated),"nuclei count, normalised","[1]; measured here: cell number at 24 h, Library stock concentration: 46 uM",116%
same,"nuclei count, normalised","[1]; measured here: cell number at 24 h, Library stock concentration: 278 uM",114%
same,"nuclei count, normalised","[1]; measured here: cell number at 24 h, Library stock concentration: 1.67 mM",116%
same,"nuclei count, normalised",[1]; [3],118%
same,"nuclei count, normalised","[1]; measured here: cell number at 48 h, Library stock concentration: 46 uM",111%
same,"nuclei count, normalised","[1]; measured here: cell number at 48 h, Library stock concentration: 278 uM",106%
same,"nuclei count, normalised","[1]; measured here: cell number at 48 h, Library stock concentration: 1.67 mM",106%
same,"nuclei count, normalised",[1]; [4],108%
same,"p53-positive nuclei, normalised",[2]; Library stock concentration: 46 uM,-0.285% (inactive)
same,"p53-positive nuclei, normalised",[2]; Library stock concentration: 278 uM,-0.0842% (inactive)
same,"p53-positive nuclei, normalised",[2]; Library stock concentration: 1.67 mM,-0.358% (inactive)
same,"p53-positive nuclei, normalised",[2]; [5],-0.016% (inactive)
same,"p53-positive nuclei, normalised","[2]; measured here: p53 positive nuclei at 24 h, Library stock concentration: 46 uM",-0.0846%
same,"p53-positive nuclei, normalised","[2]; measured here: p53 positive nuclei at 24 h, Library stock concentration: 278 uM",0.0359%
same,"p53-positive nuclei, normalised","[2]; measured here: p53 positive nuclei at 24 h, Library stock concentration: 1.67 mM",-0.151%
same,"p53-positive nuclei, normalised",[2]; [6],0.0251%
NOCCC(N)C(=O)O (configuration not stated),"nuclei count, normalised","[1]; measured here: cell number at 24 h, Library stock concentration: 500 nM",99.2%
same,"nuclei count, normalised","[1]; measured here: cell number at 24 h, Library stock concentration: 1.5 uM",103%
same,"nuclei count, normalised","[1]; measured here: cell number at 24 h, Library stock concentration: 4.6 uM",103%
same,"nuclei count, normalised","[1]; measured here: cell number at 24 h, Library stock concentration: 13.7 uM",107%
same,"nuclei count, normalised","[1]; measured here: cell number at 24 h, Library stock concentration: 41 uM",111%
same,"nuclei count, normalised","[1]; measured here: cell number at 24 h, Library stock concentration: 123 uM",113%
same,"nuclei count, normalised","[1]; measured here: cell number at 24 h, Library stock concentration: 370 uM",115%
same,"nuclei count, normalised","[1]; measured here: cell number at 24 h, Library stock concentration: 1.111 mM",106%
same,"nuclei count, normalised","[1]; measured here: cell number at 24 h, Library stock concentration: 3.333 mM",110%
same,"nuclei count, normalised",[1]; [3],97.4%
same,"nuclei count, normalised","[1]; measured here: cell number at 48 h, Library stock concentration: 500 nM",98.5%
same,"nuclei count, normalised","[1]; measured here: cell number at 48 h, Library stock concentration: 1.5 uM",106%
same,"nuclei count, normalised","[1]; measured here: cell number at 48 h, Library stock concentration: 4.6 uM",104%
same,"nuclei count, normalised","[1]; measured here: cell number at 48 h, Library stock concentration: 13.7 uM",112%
same,"nuclei count, normalised","[1]; measured here: cell number at 48 h, Library stock concentration: 41 uM",113%
same,"nuclei count, normalised","[1]; measured here: cell number at 48 h, Library stock concentration: 123 uM",115%
same,"nuclei count, normalised","[1]; measured here: cell number at 48 h, Library stock concentration: 370 uM",114%
same,"nuclei count, normalised","[1]; measured here: cell number at 48 h, Library stock concentration: 1.111 mM",108%
same,"nuclei count, normalised","[1]; measured here: cell number at 48 h, Library stock concentration: 3.333 mM",112%
same,"nuclei count, normalised",[1]; [4],102%
same,"p53-positive nuclei, normalised",[2]; Library stock concentration: 500 nM,-0.0211% (inactive)
same,"p53-positive nuclei, normalised",[2]; Library stock concentration: 1.5 uM,-0.092% (inactive)
same,"p53-positive nuclei, normalised",[2]; Library stock concentration: 4.6 uM,-0.0486% (inactive)
same,"p53-positive nuclei, normalised",[2]; Library stock concentration: 13.7 uM,-0.0639% (inactive)
same,"p53-positive nuclei, normalised",[2]; Library stock concentration: 41 uM,0.121% (inactive)
same,"p53-positive nuclei, normalised",[2]; Library stock concentration: 123 uM,-0.0786% (inactive)
same,"p53-positive nuclei, normalised",[2]; Library stock concentration: 370 uM,-0.0673% (inactive)
same,"p53-positive nuclei, normalised",[2]; Library stock concentration: 1.111 mM,-0.0556% (inactive)
same,"p53-positive nuclei, normalised",[2]; Library stock concentration: 3.333 mM,-0.0652% (inactive)
same,"p53-positive nuclei, normalised",[2]; [5],-0.0323% (inactive)
same,"p53-positive nuclei, normalised","[2]; measured here: p53 positive nuclei at 24 h, Library stock concentration: 500 nM",0.111%
same,"p53-positive nuclei, normalised","[2]; measured here: p53 positive nuclei at 24 h, Library stock concentration: 1.5 uM",-0.132%
same,"p53-positive nuclei, normalised","[2]; measured here: p53 positive nuclei at 24 h, Library stock concentration: 4.6 uM",-0.00649%
same,"p53-positive nuclei, normalised","[2]; measured here: p53 positive nuclei at 24 h, Library stock concentration: 13.7 uM",-0.187%
same,"p53-positive nuclei, normalised","[2]; measured here: p53 positive nuclei at 24 h, Library stock concentration: 41 uM",0.0689%
same,"p53-positive nuclei, normalised","[2]; measured here: p53 positive nuclei at 24 h, Library stock concentration: 123 uM",-0.0424%
same,"p53-positive nuclei, normalised","[2]; measured here: p53 positive nuclei at 24 h, Library stock concentration: 370 uM",0.0115%
same,"p53-positive nuclei, normalised","[2]; measured here: p53 positive nuclei at 24 h, Library stock concentration: 1.111 mM",0.0344%
same,"p53-positive nuclei, normalised","[2]; measured here: p53 positive nuclei at 24 h, Library stock concentration: 3.333 mM",-0.136%
same,"p53-positive nuclei, normalised",[2]; [6],-0.121%
O=c1[nH]c2ccc(Cl)cc2c(NC2CN3CCC2CC3)c1-c1nc2ccccc2[nH]1 (configuration not stated),"nuclei count, normalised","[1]; measured here: cell number at 24 h, Library stock concentration: 3.33 mM",52.7%
same,"nuclei count, normalised","[1]; measured here: cell number at 48 h, Library stock concentration: 3.33 mM",33.7%
same,"p53-positive nuclei, normalised",[2]; Library stock concentration: 3.33 mM,34% (inactive)
same,"p53-positive nuclei, normalised","[2]; measured here: p53 positive nuclei at 24 h, Library stock concentration: 3.33 mM",8.33%
C[C@]12C=CC(=O)C=C1CC[C@@H]1[C@@H]2CC[C@]2(C)OC(=O)CC[C@@H]12,"nuclei count, normalised",[1]; [7],87.6%
same,"nuclei count, normalised",[1]; [8],90.3%
same,"nuclei count, normalised",[1]; [9],93%
same,"nuclei count, normalised",[1]; [3],89.5%
same,"nuclei count, normalised",[1]; [10],95.1%
same,"nuclei count, normalised",[1]; [11],95%
same,"nuclei count, normalised",[1]; [12],99.5%
same,"nuclei count, normalised",[1]; [4],97.4%
same,"p53-positive nuclei, normalised",[2]; [13],-0.0445% (inactive)
same,"p53-positive nuclei, normalised",[2]; [14],0.096% (inactive)
same,"p53-positive nuclei, normalised",[2]; [15],-0.0494% (inactive)
same,"p53-positive nuclei, normalised",[2]; [5],-0.00393% (inactive)
same,"p53-positive nuclei, normalised",[2]; [16],-0.0455%
same,"p53-positive nuclei, normalised",[2]; [17],0.101%
same,"p53-positive nuclei, normalised",[2]; [18],0.166%
same,"p53-positive nuclei, normalised",[2]; [6],-0.0487%
O=C1C(=O)c2cccc3cccc1c23,"nuclei count, normalised",[1]; [7],115%
same,"nuclei count, normalised",[1]; [8],118%
same,"nuclei count, normalised",[1]; [9],118%
same,"nuclei count, normalised",[1]; [3],109%
same,"nuclei count, normalised",[1]; [10],119%
same,"nuclei count, normalised",[1]; [11],112%
same,"nuclei count, normalised",[1]; [12],115%
same,"nuclei count, normalised",[1]; [4],115%
same,"p53-positive nuclei, normalised",[2]; [13],0.0597% (inactive)
same,"p53-positive nuclei, normalised",[2]; [14],0.0621% (inactive)
same,"p53-positive nuclei, normalised",[2]; [15],0.165% (inactive)
same,"p53-positive nuclei, normalised",[2]; [5],0.252% (inactive)
same,"p53-positive nuclei, normalised",[2]; [16],-0.0696%
same,"p53-positive nuclei, normalised",[2]; [17],-0.0154%
same,"p53-positive nuclei, normalised",[2]; [18],0.208%
same,"p53-positive nuclei, normalised",[2]; [6],0.327%
